# Bioassay records deposited in PubChem by several laboratories.
# Cl transport mod – KCC2 (human) Cl- transport modulation; 2.2% of 190,000 active; KCC2 cells, thallium flux FluoZin-2 fluorescence; Q9H2X9; B-score of Tl+ flux slope (higher = more flux/activation; lower = inhibition) at 10 µM;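 active = thallium flux slope and its plate-corrected score both differing from the plate sample mean at a set confidence after two filtering rounds, in either direction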;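 note: slope of fluorescence scaled to starting intensity during 10 to 20 s after thallium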
# S1P4 antag – human S1P4 receptor antagonism; O95977; S1P4-expressing cells, antagonist mode, reporter read-out; inhibition, % at 4.98 µM; 0.26% of 220,000 active; AID 1510; in the data active = inhibition above about 29%;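 note: 0% = wells stimulated with agonist and 100% = vehicle wells without agonist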
# ROMK mod – human ROMK K+ channel modulation, primary screen; 2% of 130,000 active; AID 1918; B-score at 10 µM; Tet-inducible ROMK, thallium flux fluorescence; actives lie on both sides;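 active = signal ratio slope over the read window, or its plate-corrected B-score, at least 3 SD from the plate mean, either direction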;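 note: B-score of the F/F0 ratio slope over 7 to 12 s after thallium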
# S1P3 antag – S1P3 (human) receptor antagonism. CHO S1P3 NFAT-BLA reporter, FRET fluorescence, antagonist mode. inhibition, % at 4.98 µM. 0.27% of 170,000 active. AID 485;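 active = inhibition above the plate cutoff, the mean inhibition of test wells on that plate plus 3 SD, cut at about 28% in these data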;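 note: cells challenged with S1P at its EC80 of 0.8 µM; blue over green emission ratio from cleaved BLA substrate after 4 h stimulation; 0% = S1P-stimulated wells and 100% = unstimulated DMSO-only wells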
# RAM inhibit – blocks the yeast RAM network. S. cerevisiae dse1pr::URA3 reporter, 5-FOA growth OD615, 2 d; analog-sensitive cbk1-as2 kinase mutant strain. inhibition, % at 50 µM. 1.8% of 190,000 active. AID 868;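 active = inhibition above a set limit, 3 SD over mean compound inhibition, cut at about 8.4% in these data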;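 note: 0% = DMSO-only wells with no growth and 100% = 10 µM 1-NA-PP1 full growth; inhibition rescues growth on 5-FOA so higher OD means more RAM inhibition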
# S1P4 agonist – activates the human S1P4 receptor; activation, % at 4.98 µM; AID 1509; O95977; S1P4-expressing cell line, agonist reporter assay; 0.35% of 220,000 active; in the data active = activation above about 11%;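 note: 0% = DMSO vehicle and 100% = reference agonist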
# RAM efflux-def – RAM network inhibition, efflux-deficient strain. S. cerevisiae efflux-deficient reporter strain, 5-FOA growth OD615, 2 days. AID 1305. max inhibition, %. 1,200 tested, under 10 active. shares compounds with RAM inhibit; call rule not given here;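 note: plate controls were vehicle for no effect and reference inhibitor for full effect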
# Starred values were filed as active, the others as inactive; x = no result given. Sampled rows, rich in hits. Any-hit rate of the full collection: about 5.1%.
SMILES,Cl transport mod,S1P4 antag,ROMK mod,S1P3 antag,RAM inhibit,S1P4 agonist,RAM efflux-def
C=CCN(CC=C)S(=O)(=O)c1ccc(NC(=O)COc2ccccc2OC)cc1,-1.64,0.3,-0.574,x,15.0*,-0.4,2.3
Cn1c(=O)c2c(ncn2CC(=O)OCC(=O)NC(c2ccccc2)c2ccccc2)n(C)c1=O,-0.154,-10.0,0.586,-9.9,13.8*,0.2,1.0
COc1cccc(/C=N/NC(=O)Cn2nc([N+](=O)[O-])cc2C)c1,0.695,6.2,x,-8.0,x,-0.2,x
O=C(/C=C/c1cccc([N+](=O)[O-])c1)NCCSCc1ccccc1Cl,-1.83,-12.3,-0.421,-9.8,11.7*,0.2,2.0
Cc1cc(C)c(C)c(S(=O)(=O)N2CCC(C(=O)OCC(=O)N3c4ccccc4NC(=O)C3(C)C)CC2)c1C,-0.128,-26.2,0.0433,x,12.1*,-3.0,1.9
C=CCO/N=C(/C)c1c(O)c(CC)c(-c2ccccc2)n(-c2ccccc2)c1=O,0.364,-1.2,-0.89,x,12.6*,1.3,1.7
CC(C)CN(CC(C)C)C(=O)Nc1cccc([N+](=O)[O-])c1,-0.146,-7.1,0.0454,-10.4,1.4,2.6,x
COc1ccc(C(C)(C)C)cc1NC(=O)COC(=O)c1cc(SC)ccc1Cl,0.756,-17.0,x,-7.3,13.2*,1.0,4.1
NC(=O)C1CCN(C(=O)c2ccc(Oc3cc(Cl)cc(Cl)c3)o2)CC1,-0.261,-2.5,x,-18.7,x,-2.3,x
Cc1ccccc1NC(=O)CCCSc1nc2ccccc2s1,-1.81,-25.5,-1.26,-1.7,18.1*,5.2,2.0
CCOC(=O)C1(CCOc2ccccc2)CCN(C(=O)c2ccc(-n3cccn3)cc2)CC1,-0.796,-12.3,-0.215,-9.4,18.7*,-1.0,1.2
CCOC(=O)CCCSc1nc(-c2ccc3c(c2)OCO3)cc(C(F)(F)F)c1C#N,0.411,-11.7,0.0118,-2.3,14.1*,-0.3,1.9
O=C(/C=C/c1ccc2c(c1)OCO2)NCCSCc1ccc(Cl)cc1Cl,-0.234,-20.3,x,x,12.2*,-0.7,2.9
CCOC(=O)c1ccc(NC(=O)c2cc(OC)c(OC)c(OC)c2Br)cc1,-1.14,-11.0,x,-5.0,0.7,0.2,x
Cc1ccc(NC(=O)COC(=O)COc2ccc(Cl)cc2C)c([N+](=O)[O-])c1,-0.19,-0.1,-0.778,1.0,11.6*,1.6,1.4
CSc1ccc(Cl)c(C(=O)OCC(=O)Nc2ccccc2OC(F)F)c1,0.00381,16.6,-0.362,-1.8,15.9*,5.1,3.3
COc1ccc(NS(=O)(=O)c2ccc(NC(=O)C(CCSC)NC(N)=O)cc2)cc1 (stereo unspecified),1.26,-22.1,x,11.6,x,1.4,x
COc1ccc(O[C@H]2C=C[C@@H](c3ccccc3)O[C@@H]2COC(=O)CC/C(C)=N/O[C@@H](C)c2cc(-c3c(C)cc(C)cc3C)no2)cc1,0.194,5.0,0.464,3.2,20.8*,0.8,4.3
COc1cc(CNCCc2ccc(S(N)(=O)=O)cc2)ccc1OCC(=O)NC1CCCCC1,-0.00813,-18.0,0.253,x,1.1,1.7,x
Cc1nc(CCNC(=O)c2cccs2)cs1,0.421,-10.5,0.59,-14.7,0.2,-0.1,x
COc1ccc(C/C(C)=N/NC(=S)Nc2ccc(Cl)cc2)cc1,1.98,-20.2,0.0888,2.1,x,2.1,x
O=C(NCCSCc1ccccc1)c1ccc(C2SCC(=O)N2Cc2ccccc2)cc1 (stereo unspecified),x,6.5,-0.431,x,12.1*,-0.8,3.1
CCCCCCN1C=C/C(=C\C=C(C#N)C#N)c2ccccc21,0.00969,-6.5,x,-18.6,16.7*,0.8,3.6
O=C(CCc1c[nH]c2ccccc12)N1CCN(c2ccc(O)cc2)CC1,-0.0124,1.0,0.169,-9.4,0.7,0.6,x
COC(=O)c1cc(NS(=O)(=O)c2ccc(NCc3cccnc3)c([N+](=O)[O-])c2)cc(C(=O)OC)c1,-0.889,-9.7,x,-4.8,4.3,-1.4,x
SMILES,Cl transport mod,S1P4 antag,ROMK mod,S1P3 antag,RAM inhibit,S1P4 agonist,RAM efflux-def
CC(C)N(C(=O)COc1ccc(Br)cc1Cl)C(C)C,-0.463,-1.6,x,29.2,-0.7,0.2,x
CCOC(=O)c1c(C)n(C)c2ccc(OC)c(NC(=O)CN3CCSCC3)c12,1.65,-13.1,0.956,x,0.4,-0.8,x
O=[N+]([O-])c1ccc(C2Nc3cccc4cccc(c34)N2)cc1,-0.0647,-10.7,x,-14.3,11.8*,-0.6,3.1
CC(C)n1nnnc1-c1cccc(Cl)c1,0.981,-14.0,x,x,1.5,0.6,x
CCOc1ccc(S(=O)(=O)N(C)c2ccc(OCC(=O)OCc3c(C)noc3C)cc2)cc1,-0.441,-19.1,x,-7.8,12.3*,-1.0,2.1
Fc1ccc(C2CC(c3cccs3)=NN2c2ccccc2)cc1 (stereo unspecified),0.475,7.2,0.346,-18.2,12.0*,4.8,2.1
Cn1c(=O)c2c(ncn2CC(=O)OCC(=O)Nc2ccccc2Cl)n(C)c1=O,-0.51,-28.5,x,3.7,1.1,0.9,x
CCOC(=O)c1cc(C#N)c(Oc2cccc(C(F)(F)F)c2)nc1-c1ccccc1,x,-19.1,x,x,12.7*,1.0,1.9
CCOc1cc(CNc2ccc(CNc3ncn[nH]3)cc2)ccc1OCc1ccccc1,0.0337,-4.2,x,0.4,12.2*,0.5,6.7
COCCCNc1nc(SCc2ccccc2)nc2sc3c(c12)CCC3,0.573,-8.4,x,x,15.8*,-1.7,5.5
Cn1cc(Br)c(C(=O)Nc2sc3c(c2C#N)CCC3)n1,-0.155,-0.6,x,0.5,x,-0.5,x
O=C(OCc1ccccc1)c1cccc(-c2nnc(-c3ccccc3)o2)c1,-0.542,-2.3,x,x,12.1*,-2.3,1.9
CCCCOc1ccc(CNn2c(C)nc3ccccc3c2=O)cc1,-0.839,-12.9,-0.233,-16.3,14.9*,1.3,2.2
Cc1ccc(OCC(=O)N(Cc2ccccc2)C(C)C)c([N+](=O)[O-])n1,-0.251,-1.9,-0.148,-11.2,2.7,0.0,x
CC(=O)c1cccc(NC(=O)C(C)N(C)CC(=O)Nc2ccc(Cl)cc2)c1 (stereo unspecified),-1.83,3.7,x,-5.0,x,-0.1,x
O=C(Nc1ccc2ccccc2c1)c1cnccn1,x,-3.4,0.0744,-5.5,2.5,2.2,x
CC(C)c1ccc(C(CC(=O)O)NC(=O)c2cccs2)cc1 (stereo unspecified),0.009,-10.8,-0.162,-11.0,-0.5,0.9,x
COc1cccc(/C=C(/C(=O)OCC(=O)NC2CCCC(C)C2C)c2ccccc2)c1 (stereo unspecified),-1.76,5.7,-0.653,1.6,20.2*,-0.1,5.6
